The supplement of paper PMC4466140

How the values were obtained:
Test in all cases: SPOT peptide array binding signal intensity (averaged, normalized) (arbitrary units (background-subtracted, floor 0; scale differs between SH3 domains)); higher = stronger binding of the SH3 domain to the peptide
SpBzz1-D2 = target: SpBzz1-D2
Summary of the method: (§1)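 Cellulose membranes carried synthetic 15-mer peptides with cysteines swapped for serines. These were incubated overnight at 4°C with 10 μg/ml of GST-fused SH3 domains from four yeast species in TBS-based blocking buffer. Binding signal, detected with anti-GST antibody and quantified in Genespotter, is the normalized, background-subtracted spot intensity averaged over replicates, in arbitrary units specific to each domain.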

SpCyk3 = target: SpCyk3
Summary of the method: as §1

SpHof1 = target: SpHof1
Summary of the method: as §1

SpHof1-2 = target: SpHof1-2
Summary of the method: as §1

SpHof1-3 = target: SpHof1-3
Summary of the method: as §1

SpHse1 = target: SpHse1
Summary of the method: as §1

SpLsb1 = target: SpLsb1
Summary of the method: as §1

SpLsb4 = target: SpLsb4
Summary of the method: as §1

SpMyo1 = target: SpMyo1
Summary of the method: as §1

SpNbp2 = target: SpNbp2
Summary of the method: as §1

SpPex13 = target: SpPex13
Summary of the method: as §1

SpRvs167 = target: SpRvs167
Summary of the method: as §1

SpSla1-D1-D2 = target: SpSla1-D1-D2
Summary of the method: as §1

SpSla1-D3 = target: SpSla1-D3
Summary of the method: as §1

AgAbp1 = target: AgAbp1
Summary of the method: as §1

AgBbc1 = target: AgBbc1
Summary of the method: as §1

AgBem1-D1 = target: AgBem1-D1
Summary of the method: as §1

AgBzz1-D1 = target: AgBzz1-D1
Summary of the method: as §1

AgBzz1-D2 = target: AgBzz1-D2
Summary of the method: as §1

AgCyk3 = target: AgCyk3
Summary of the method: as §1

AgFus1 = target: AgFus1
Summary of the method: as §1

AgHof1 = target: AgHof1
Summary of the method: as §1

AgHse1 = target: AgHse1
Summary of the method: as §1

AgLsb1 = target: AgLsb1
Summary of the method: as §1

AgLsb4 = target: AgLsb4
Summary of the method: as §1

AgMyo5 = target: AgMyo5
Summary of the method: as §1

AgNbp2 = target: AgNbp2
Summary of the method: as §1

AgRvs167 = target: AgRvs167
Summary of the method: as §1

AgSho1 = target: AgSho1
Summary of the method: as §1

AgSla1-D1-D2 = target: AgSla1-D1-D2
Summary of the method: as §1

AgSla1-D3 = target: AgSla1-D3
Summary of the method: as §1

CaAbp1-D1 = target: CaAbp1-D1
Summary of the method: as §1

CaAbp1-D2 = target: CaAbp1-D2
Summary of the method: as §1

CaBbc1 = target: CaBbc1
Summary of the method: as §1

CaBem1-D1 = target: CaBem1-D1
Summary of the method: as §1

CaBzz1-D1 = target: CaBzz1-D1
Summary of the method: as §1

CaBzz1-D2 = target: CaBzz1-D2
Summary of the method: as §1

CaCyk3 = target: CaCyk3
Summary of the method: as §1

CaFus1 = target: CaFus1
Summary of the method: as §1

CaHof1 = target: CaHof1
Summary of the method: as §1

CaHse1 = target: CaHse1
Summary of the method: as §1

CaLsb1 = target: CaLsb1
Summary of the method: as §1

CaLsb4 = target: CaLsb4
Summary of the method: as §1

CaMyo5 = target: CaMyo5
Summary of the method: as §1

CaNbp2 = target: CaNbp2
Summary of the method: as §1

CaRvs167 = target: CaRvs167
Summary of the method: as §1

CaRvs167-3 = target: CaRvs167-3
Summary of the method: as §1

CaSho1 = target: CaSho1
Summary of the method: as §1

CaSla1-D1-D2 = target: CaSla1-D1-D2
Summary of the method: as §1

CaSla1-D3 = target: CaSla1-D3
Summary of the method: as §1

ScAbp1 = target: ScAbp1
Summary of the method: as §1

ScBbc1 = target: ScBbc1
Summary of the method: as §1

ScBem1-D1 = target: ScBem1-D1
Summary of the method: as §1

ScBzz1-D1 = target: ScBzz1-D1
Summary of the method: as §1

ScBzz1-D2 = target: ScBzz1-D2
Summary of the method: as §1

ScCyk3 = target: ScCyk3
Summary of the method: as §1

ScFus1 = target: ScFus1
Summary of the method: as §1

ScHof1 = target: ScHof1
Summary of the method: as §1

ScHse1 = target: ScHse1
Summary of the method: as §1

ScLsb1 = target: ScLsb1
Summary of the method: as §1

ScLsb2 = target: ScLsb2
Summary of the method: as §1

ScLsb3 = target: ScLsb3
Summary of the method: as §1

ScLsb4 = target: ScLsb4
Summary of the method: as §1

ScMyo3 = target: ScMyo3
Summary of the method: as §1

ScMyo5 = target: ScMyo5
Summary of the method: as §1

ScNbp2 = target: ScNbp2
Summary of the method: as §1

ScPex13 = target: ScPex13
Summary of the method: as §1

ScRvs167 = target: ScRvs167
Summary of the method: as §1

ScSho1 = target: ScSho1
Summary of the method: as §1

ScSla1-D1-D2 = target: ScSla1-D1-D2
Summary of the method: as §1

ScSla1-D3 = target: ScSla1-D3
Summary of the method: as §1

SpAbp1-D1 = target: SpAbp1-D1
Summary of the method: as §1

SpBbc1 = target: SpBbc1
Summary of the method: as §1

SpBzz1-D1 = target: SpBzz1-D1
Summary of the method: as §1

MKRSRPSRSIPYTTP
SPOT peptide array binding signal intensity (SpBzz1-D2): 1.5 | SPOT peptide array binding signal intensity (SpCyk3): 14 | SPOT peptide array binding signal intensity (SpHof1): 50.2 | SPOT peptide array binding signal intensity (SpHof1-2): 30 | SPOT peptide array binding signal intensity (SpHof1-3): 244 | SPOT peptide array binding signal intensity (SpHse1): 177 | SPOT peptide array binding signal intensity (SpLsb1): 4.5 | SPOT peptide array binding signal intensity (SpLsb4): 580 | SPOT peptide array binding signal intensity (SpMyo1): 82.5 | SPOT peptide array binding signal intensity (SpNbp2): 224 | SPOT peptide array binding signal intensity (SpPex13): 16 | SPOT peptide array binding signal intensity (SpRvs167): 10.8 | SPOT peptide array binding signal intensity (SpSla1-D1-D2): ≤ 0 | SPOT peptide array binding signal intensity (SpSla1-D3): 7

ALFRLSFFFPLDPAY
SPOT peptide array binding signal intensity (AgAbp1): 90.5 | SPOT peptide array binding signal intensity (AgBbc1): 59.5 | SPOT peptide array binding signal intensity (AgBem1-D1): 487 | SPOT peptide array binding signal intensity (AgBzz1-D1): 204 | SPOT peptide array binding signal intensity (AgBzz1-D2): 161 | SPOT peptide array binding signal intensity (AgCyk3): 40.5 | SPOT peptide array binding signal intensity (AgFus1): 3740 | SPOT peptide array binding signal intensity (AgHof1): 184 | SPOT peptide array binding signal intensity (AgHse1): 2470 | SPOT peptide array binding signal intensity (AgLsb1): 66 | SPOT peptide array binding signal intensity (AgLsb4): 1960 | SPOT peptide array binding signal intensity (AgMyo5): 6.5 | SPOT peptide array binding signal intensity (AgNbp2): 796 | SPOT peptide array binding signal intensity (AgRvs167): 40.7 | SPOT peptide array binding signal intensity (AgSho1): 2320 | SPOT peptide array binding signal intensity (AgSla1-D1-D2): 150 | SPOT peptide array binding signal intensity (AgSla1-D3): 25.5 | SPOT peptide array binding signal intensity (CaAbp1-D1): 494 | SPOT peptide array binding signal intensity (CaAbp1-D2): 621 | SPOT peptide array binding signal intensity (CaBbc1): 162 | SPOT peptide array binding signal intensity (CaBem1-D1): 141 | SPOT peptide array binding signal intensity (CaBzz1-D1): 574 | SPOT peptide array binding signal intensity (CaBzz1-D2): 416 | SPOT peptide array binding signal intensity (CaCyk3): 68 | SPOT peptide array binding signal intensity (CaFus1): 4730 | SPOT peptide array binding signal intensity (CaHof1): 10 | SPOT peptide array binding signal intensity (CaHse1): 985 | SPOT peptide array binding signal intensity (CaLsb1): 79.5 | SPOT peptide array binding signal intensity (CaLsb4): 278 | SPOT peptide array binding signal intensity (CaMyo5): 156 | SPOT peptide array binding signal intensity (CaNbp2): 1460 | SPOT peptide array binding signal intensity (CaRvs167): 578 | SPOT peptide array binding signal intensity (CaRvs167-3): 964 | SPOT peptide array binding signal intensity (CaSho1): 2260 | SPOT peptide array binding signal intensity (CaSla1-D1-D2): 131 | SPOT peptide array binding signal intensity (CaSla1-D3): 848 | SPOT peptide array binding signal intensity (ScAbp1): 81.5 | SPOT peptide array binding signal intensity (ScBbc1): 9.5 | SPOT peptide array binding signal intensity (ScBem1-D1): 110 | SPOT peptide array binding signal intensity (ScBzz1-D1): 218 | SPOT peptide array binding signal intensity (ScBzz1-D2): 531 | SPOT peptide array binding signal intensity (ScCyk3): 246 | SPOT peptide array binding signal intensity (ScFus1): 3920 | SPOT peptide array binding signal intensity (ScHof1): 2.5 | SPOT peptide array binding signal intensity (ScHse1): 4160 | SPOT peptide array binding signal intensity (ScLsb1): 70.2 | SPOT peptide array binding signal intensity (ScLsb2): 24 | SPOT peptide array binding signal intensity (ScLsb3): 674 | SPOT peptide array binding signal intensity (ScLsb4): 104 | SPOT peptide array binding signal intensity (ScMyo3): 35 | SPOT peptide array binding signal intensity (ScMyo5): 62.8 | SPOT peptide array binding signal intensity (ScNbp2): 802 | SPOT peptide array binding signal intensity (ScPex13): 116 | SPOT peptide array binding signal intensity (ScRvs167): 91.7 | SPOT peptide array binding signal intensity (ScSho1): 2780 | SPOT peptide array binding signal intensity (ScSla1-D1-D2): 120 | SPOT peptide array binding signal intensity (ScSla1-D3): 426 | SPOT peptide array binding signal intensity (SpAbp1-D1): 303 | SPOT peptide array binding signal intensity (SpBbc1): 57.2 | SPOT peptide array binding signal intensity (SpBzz1-D1): 838 | SPOT peptide array binding signal intensity (SpBzz1-D2): 6.5 | SPOT peptide array binding signal intensity (SpCyk3): 55 | SPOT peptide array binding signal intensity (SpHof1): 844 | SPOT peptide array binding signal intensity (SpHof1-2): 230 | SPOT peptide array binding signal intensity (SpHof1-3): 1850 | SPOT peptide array binding signal intensity (SpHse1): 2380 | SPOT peptide array binding signal intensity (SpLsb1): 15.5 | SPOT peptide array binding signal intensity (SpLsb4): 463 | SPOT peptide array binding signal intensity (SpMyo1): 91 | SPOT peptide array binding signal intensity (SpNbp2): 2350 | SPOT peptide array binding signal intensity (SpPex13): 565 | SPOT peptide array binding signal intensity (SpRvs167): 131 | SPOT peptide array binding signal intensity (SpSla1-D1-D2): 8 | SPOT peptide array binding signal intensity (SpSla1-D3): 192
